Experimental data taken from the supplement of paper PMC12645437, “Orthogonal IMiD-Degron Pairs Induce Selective Protein Degradation in Cells” (ACS Chemical Biology, 2025).
The full ranking holds about 8,300 sequences; the median of “log2 fold change of degron read counts, EGFP-low vs EGFP+ sorted cells (limma voom), compound-induced degradation” is about -1.1, and the highest 2% start at about 3.2. For the sample, the highest values were picked, then their nearest neighbours and some sequences at random.

T1: CRBN, Q96SW2
T1 chain: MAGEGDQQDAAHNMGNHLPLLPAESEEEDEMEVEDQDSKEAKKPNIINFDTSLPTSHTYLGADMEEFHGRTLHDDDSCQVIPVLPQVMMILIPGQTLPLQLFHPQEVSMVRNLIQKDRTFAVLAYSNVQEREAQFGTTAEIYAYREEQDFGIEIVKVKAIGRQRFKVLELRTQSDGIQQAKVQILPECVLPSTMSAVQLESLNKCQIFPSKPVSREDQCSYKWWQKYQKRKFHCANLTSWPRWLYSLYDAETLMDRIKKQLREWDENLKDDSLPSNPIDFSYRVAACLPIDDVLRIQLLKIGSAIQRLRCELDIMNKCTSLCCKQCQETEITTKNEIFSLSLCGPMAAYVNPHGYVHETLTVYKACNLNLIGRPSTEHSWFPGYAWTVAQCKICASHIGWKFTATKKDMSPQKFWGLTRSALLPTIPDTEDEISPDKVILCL


Target: T1, CRBN, Q96SW2
Test: log2 fold change of degron read counts, EGFP-low vs EGFP+ sorted cells (limma voom), compound-induced degradation; higher = more compound-induced degradation of the degron-EGFP fusion; degrons are variants of IKZF1/3 zinc finger 2; compound dose not given here
Conditions: Jurkat, 18 h
[1] = compound: compound 19 (5-tert-butyl-thalidomide)
[2] = compound: compound 22 (5-morpholino-thalidomide)
[3] = compound: compound 33 (diphenyl IMiD analogue)
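Note: pooled lentiviral library of zinc finger degron-EGFP fusions in mCherry-positive Jurkat cells, FACS-sorted after compound exposure, with degron abundance counted by next-generation sequencing.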

Sequence	log2 fold change of degron read counts [1]	log2 fold change of degron read counts [2]	log2 fold change of degron read counts [3]	log2 fold change of degron read counts (compound: thalidomide)
FQCEQCGAAFTQKGNLLRHIKL [46F_47Q_49E_50Q_52G_53A_54A_55F_67L_, Q9UKT9]	-0.398	0.724	0.313	3.01
LTCNQCGFPCTQKGNLLRHIKL [46L_47T_49N_50Q_52G_53F_54P_55C_67L_, Q9UKT9]	-2.43	-2.96	-2.54	-1.71
FTCEVCGAFFTQKGNLLRHIKL [46F_47T_49E_50V_52G_53A_54F_55F_67L_, Q9UKT9]	-0.934	-0.537	0.743	0.936
FSCDQCGAMFTQKGNLLRHIKL [46F_47S_49D_50Q_52G_53A_54M_55F_67L_, Q9UKT9]	-1.8	-2.9	-1.87	-2.82
FSCPQCGAAFTQKGNLLRHIKL [46F_47S_49P_50Q_52G_53A_54A_55F_67L_, Q9UKT9]	0.138	-0.952	1.89	-0.879
FWCPICGHMFTQKGNLLRHIKL [46F_47W_49P_50I_52G_53H_54M_55F_67L_, Q9UKT9]	-0.107	-0.117	0.131	-0.274
LHCPICGFMCTQKGNLLRHIKL [46L_47H_49P_50I_52G_53F_54M_55C_67L_, Q9UKT9]	2.17	2.35	2.28	1.44
FVCEQCGATFTQKGNLLRHIKL [46F_47V_49E_50Q_52G_53A_54T_55F_67L_, Q9UKT9]	-2.6	-1.48	0.0752	-0.452
FLCNQCGADFTQKGNLLRHIKL [46F_47L_49N_50Q_52G_53A_54D_55F_67L_, Q9UKT9]	-2.76	-3.21	-2.79	-2.29
FYCEICGHEFTQKGNLLRHIKL [46F_47Y_49E_50I_52G_53H_54E_55F_67L_, Q9UKT9]	-2.18	-2.9	-1.81	-2.55
FYCPQCGAFFTQKGNLLRHIKL [46F_47Y_49P_50Q_52G_53A_54F_55F_67L_, Q9UKT9]	0.239	0.269	0.837	-1.07
FNCEVCGASFTQKGNLLRHIKL [46F_47N_49E_50V_52G_53A_54S_55F_67L_, Q9UKT9]	3.22	1.38	0.489	0.435
FFCEVCGASFTQKGNLLRHIKL [46F_47F_49E_50V_52G_53A_54S_55F_67L_, Q9UKT9]	3.45	3.66	2.48	1.61
FLCEVCGASFTQKGNLLRHIKL [46F_47L_49E_50V_52G_53A_54S_55F_67L_, Q9UKT9]	1.64	-0.285	1.43	1.45
FICNICGAGFTQKGNLLRHIKL [46F_47I_49N_50I_52G_53A_54G_55F_67L_, Q9UKT9]	-0.991	1.17	1.13	1.71
FTCEICGRFFTQKGNLLRHIKL [46F_47T_49E_50I_52G_53R_54F_55F_67L_, Q9UKT9]	-1.56	-2.16	-1.26	-1.11
FSCPICGHHFTQKGNLLRHIKL [46F_47S_49P_50I_52G_53H_54H_55F_67L_, Q9UKT9]	-1.98	-2.66	-2	-1.93
